Assay [1] in a line: TAMU_HCS_1.5hr_SingleDonor1434_Cytotoxicity: Cytotoxicity Assessment using High-content Screening (HCS) Fluorescent Imaging for the Texas A&M University (TAMU) 1.5-hr Human Induced Pluripotent Stem Cell (iPSC)-derived Cardiotoxicity Assay (AID 2284234; active = hit-call score of the fitted dose curve at least 0.9, where 1 is the maximum). The procedure, abridged:
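Nuclear counts from Hoechst 33342 imaging define cytotoxicity here, with EC10 (10% cell-count loss relative to DMSO) as point of departure. iPSC cardiomyocytes received 0.2-100 uM test chemical in 0.5% DMSO for 1.5 h at 37 C.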

Assay [2] in a line: TAMU_PeakParms_SingleDonor1434_QT: Texas A&M University (TAMU) 1.5-hr Human Induced Pluripotent Stem Cell (iPSC)-derived Cardiomyocytes Calcium (Ca+2) Flux Assay for Cardiotoxicity: QT (decay-rise ratio) (AID 2284235; active = hit-call score of the fitted dose curve at least 0.9, where 1 is the maximum). In short, it runs like this: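 Decay/rise ratio of calcium-flux fluorescence scored after 90 min exposure (37C) of donor 1434 iPSC cardiomyocytes to 0.2–100 uM (0.5% DMSO). Beat-cessation and severe-notch points removed; POD is EC05, a 5% rise over DMSO.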

A short description of assay [3]: CCTE_Mundy_HCI_Cortical_NOG_NeuronCount: CCTE's Neurite Outgrowth Assay in rat cortical cells for Neuron Count, Mundy Lab (AID 2284236; active = hit-call score of the fitted dose curve at least 0.9, where 1 is the maximum;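 also: neurons counted by imaging betaIII-tubulin and Hoechst stained cortical cells; cells exposed to compound for about 48 hours before fixation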). The procedure, abridged: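 Read-out: neuron number by high-content imaging of betaIII-tubulin (Alexa Fluor-488) and Hoechst-labelled rat primary cortical cells.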
The nature of assay [4]: CCTE_Mundy_HCI_Cortical_NOG_BPCount: CCTE's Neurite Outgrowth Assay in rat cortical cells for Branch Point Count, Mundy Lab (AID 2284237).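 As to AC50: branch points counted about two days after chemical exposure.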 The procedure, abridged:
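Measured 50.33 h after dosing, this morphology endpoint uses rat primary cortical cultures labelled for betaIII-tubulin. Branch points are quantified by high-content imaging, with DMSO as negative control and baseline.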

Assay [5] can be described thus: CCTE_Mundy_HCI_hNP1_Casp3_7: CCTE's Caspase-Glo 3/7 Assay in human neuroprogenitor cells for Apoptosis, Mundy Lab (AID 2284240). In short, it runs like this: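 Neuroepithelial-lineage stem cells from WA09 embryonic cells were treated with chemicals after 40–44 h of culture. Twenty-four hours later, caspase-3/7 activation was detected luminescently after a 30 min room-temperature reagent step, with DMSO as baseline.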

A short description of assay [6]: CCTE_Mundy_HCI_hNP1_CellTiter: CCTE's Cell Titer-Glo 2 Assay in human neuroprogenitor cells for Viability, Mundy Lab (AID 2284241; active = hit-call score of the fitted dose curve at least 0.9, where 1 is the maximum;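 as to AC50: a hit is a drop in ATP luminescence versus DMSO meaning reduced viability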). In short, it runs like this: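 Measures ATP content in human neural progenitors derived from WA09 embryonic cells. Read-out at 26.5 hours after dosing, with DMSO serving as the negative control and baseline.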
Background: In ATP-based viability assays light output follows the ATP content of the culture.

A short description of assay [7]: CCTE_Mundy_HCI_Cortical_Synap_Neur_Matur_NeuronCount: CCTE's Synaptogenesis and Neurite Maturation Assay in rat cortical cells for Neuron Count, Mundy Lab (AID 2284242; active = hit-call score of the fitted dose curve at least 0.9, where 1 is the maximum;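 as to AC50: hits reduce neuron count versus DMSO baseline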). The procedure, abridged: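 Neuron counts come from automated high-content imaging of Hoechst nuclei and MAP2/synaptophysin immunostaining at DIV 12, with loss of signal judged against DMSO. Cultures of rat cortical cells had glial growth arrested by AraC at DIV 5; chemical exposure began DIV 7.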

Assay [8] in a line: BSK_BT_Bcell_Proliferation: Viability Assessment in the BioMAP Diversity Plus: BT Assay for B cell Proliferation (AID 2284227). To be noted: primary human B cells with PBMC. The procedure, abridged:
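SRB-based protein staining (0.1% SRB after 10% TCA fixation, 560 nm) quantifies proliferation in human B cells co-cultured with PBMC, 72 h post-dosing, with signal gain scored relative to DMSO negative control.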

Read-out in assay [9]: Interleukin 6 (IL6), IL6 (gene 3569)
As to the kind of experiment: BSK_BT_xIL6: BioMAP Diversity Plus: BT Assay for Interleukin 6 (IL6) Biomarker Activity (AID 2284228). To be noted: primary human B cells with PBMC. The procedure, abridged:
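Secreted IL-6 in the primary human B cell plus PBMC system, measured by Luminex at 24 h post-chemical, DMSO as baseline. Alamar Blue viability: 75,000 cells/well, chemical 1 h before SEB/TSST-1 (20 ng/mL each), 90 h, then 6 h dye.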

Read-out in assay [10]: Interleukin 17A (IL17A), IL17A (gene 3605)
In words: BSK_BT_xIL17A: BioMAP Diversity Plus: BT Assay for Interleukin 17A (IL17A) Biomarker Activity (AID 2284229). To be noted: primary human B cells with PBMC. The procedure, abridged:
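Luminex xMAP quantification of secreted IL-17A after 24 h chemical exposure of a primary human B cell/PBMC co-culture. Signal increases fitted relative to DMSO negative control.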

Read-out in assay [11]: Tumor necrosis factor (Homo sapiens) (UniProt P01375)
In words: BSK_BT_xTNFa: BioMAP Diversity Plus: BT Assay for Tumor necrosis factor alpha (TNF-alpha) Biomarker Activity (AID 2284230). To be noted: primary human B cells with PBMC. In short, it runs like this: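 Compounds were added to a B cell plus PBMC co-culture, and after 24 h secreted TNF-alpha was quantified with Luminex xMAP technology, with responses fitted upward from the DMSO control.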

Read-out in assay [12]: Vascular cell adhesion molecule 1 (VCAM1), VCAM1 (gene 7412)
In words: BSK_MyoF_VCAM1: BioMAP Diversity Plus: MyoF Assay for Vascular cell adhesion molecule 1 (VCAM1) Biomarker Activity (AID 2284231). To be noted: primary human lung fibroblasts. In short, it runs like this: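 ELISA readout of VCAM-1 on human lung fibroblast cultures 24 hours after dosing, analyzed for signal gain relative to DMSO. Overt cytotoxicity was checked by sulforhodamine B total-protein staining in parallel cultures.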

Read-out in assay [13]: Collagen I, COL1A1 (gene 1277)
In words: BSK_MyoF_CollagenI: BioMAP Diversity Plus: MyoF Assay for Collagen I Biomarker Activity (AID 2284238). To be noted: primary human lung fibroblasts. The procedure, abridged:
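Collagen I levels measured by ELISA on human lung fibroblast cultures 24 h post-dosing, with curve fitting in the positive direction relative to DMSO; SRB staining of parallel wells marked cytotoxicity.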

Read-out in assay [14]: Collagen III, COL3A1 (gene 1281)
As to the kind of experiment: BSK_MyoF_CollagenIII: BioMAP Diversity Plus: MyoF Assay for Collagen III Biomarker Activity (AID 2284239). To be noted: primary human lung fibroblasts. In short, it runs like this:
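Collagen III biomarker quantified by ELISA in human lung fibroblast cultures 24 h after dosing. Activity fitted in the positive direction against DMSO as baseline.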

Read-out in assay [15]: Interleukin 17F (IL17F), IL17F (gene 112744)
In words: BSK_BT_xIL17F: BioMAP Diversity Plus: BT Assay for Interleukin 17F (IL17F) Biomarker Activity (AID 2284243). To be noted: primary human B cells with PBMC. The procedure, abridged:
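Human B cells co-cultured with PBMC; secreted IL-17F quantified by LumineX xMAP 24 hours after chemical dosing. Activity fitted in the positive direction against DMSO negative control as baseline.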

Read-out in assay [16]: Actin alpha 1 (ACTA1), ACTA1 (gene 58)
In words: BSK_MyoF_ACTA1: BioMAP Diversity Plus: MyoF Assay for Actin alpha 1 (ACTA1) Biomarker Activity (AID 2284244). To be noted: primary human lung fibroblasts. In short, it runs like this:
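alpha-SMA levels read by ELISA against DMSO baseline, 24 h post-dose, in primary human lung fibroblasts. Parallel cultures stained with 0.1% SRB after 10% TCA fixation (560 nm) to flag overt cytotoxicity.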

Read-out in assay [17]: Interleukin 2 (IL2), IL2 (gene 3558)
As to the kind of experiment: BSK_BT_xIL2: BioMAP Diversity Plus: BT Assay for Interleukin 2 (IL2) Biomarker Activity (AID 2284245). To be noted: primary human B cells with PBMC. The procedure, abridged: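 Secreted IL-2 was read by Luminex xMAP from B cells co-cultured with PBMC (human primary) 24 h post-dosing; activity was analysed as gain of signal relative to DMSO vehicle.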

Read-out in assay [18]: Basic fibroblast growth factor (bFGF), FGF2 (gene 2247)
As to the kind of experiment: BSK_MyoF_bFGF: BioMAP Diversity Plus: MyoF Assay for Basic fibroblast growth factor (bFGF) Biomarker Activity (AID 2284246). To be noted: primary human lung fibroblasts. The procedure, abridged:
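bFGF was measured by ELISA in primary human lung fibroblasts 24 h after chemical addition. Signal was analysed as positive-direction change relative to DMSO baseline.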

Assay [19] is described as follows: UKN2_HCS_IMR90_cell_viability: Viability Assessment in the University of Konstanz (UKN) Leist Lab Neural Crest Cell Migration Assay in human induced IMR90 Pluripotent Stem Cells (UKN2) (AID 2284233).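 Also: viability of neural crest cells differentiated from IMR90 iPSC measured by calcein-AM fluorescence imaging; cells exposed to compound for 24 h after a 24 h migration phase.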 In short, it runs like this: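 cMINC format, iPSC-derived neural crest (IMR90); 24 h migration (EGF/FGF, N2-S), then 24 h toxicant. Calcein-AM/H-33342 stain 30 min; fluorescence intensity by HCS; DMSO-normalised, bidirectional fitting.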

Assay [20] can be described thus: UKN4_HCS_LUHMES_cell_viability: Viability Assessment in the University of Konstanz (UKN) Leist Lab Neurite Outgrowth Assay in human LUHMES cells (UKN4) (AID 2284232). The procedure, abridged:
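Viability was read by high-content imaging of calcein-AM/H-33342-stained cells after 24 h toxicant exposure, staining included. Cells: human LUHMES on day 2 of dopaminergic differentiation, dosed shortly after attachment; DMSO baseline, bidirectional curve fitting.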

Where “and” joins values, the source holds several entries; their conditions need not be identical. Identical values can stand only once. Records with an inconclusive call do not appear. The source holds several records for some structures; these can differ, active in one and inactive in another. Calls of active or inactive are those of the source. The calls were made as follows, unless noted: active = hit-call score of the fitted dose curve at least 0.9, where 1 is the maximum; inactive = score below 0.9.

Chain of Tumor necrosis factor (Homo sapiens) (P01375 whole entry, looked up): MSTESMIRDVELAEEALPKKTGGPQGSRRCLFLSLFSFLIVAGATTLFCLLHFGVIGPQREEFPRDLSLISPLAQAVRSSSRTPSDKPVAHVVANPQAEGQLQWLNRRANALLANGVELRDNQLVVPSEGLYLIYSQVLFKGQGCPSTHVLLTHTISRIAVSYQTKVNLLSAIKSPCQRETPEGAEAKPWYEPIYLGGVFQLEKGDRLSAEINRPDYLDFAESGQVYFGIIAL

For `C1=Cc2cccc3cccc1c23`, the outcome in [1] and in assay [2] was inactive.
Regarding `ClC1=C(Cl)C2(Cl)C3C(Cl)C=CC3C1(Cl)C2(Cl)Cl` (configuration not stated), the AC50 – broadly, the midpoint of the concentration-response curve, whichever way the signal moves – was 50 µM (active) in assay [1]; 26.5 µM (active) in [3]; 12.2 µM (active) in [4]; 90.2 µM (active) in assay [5]; 13.4 µM (active) in assay [6]; 11.5 µM (active) in assay [7]. Also, the outcome in assay [2] was inactive.
On to `CC(C)(C)C(O)(CCc1ccc(Cl)cc1)Cn1cncn1` (configuration not stated), for which the compound was classed as inactive in [1], in assay [6] and in assay [7]. Moreover, the AC50 in assay [2] was 18.2 µM (active); in [4] it was 0.162 µM (active); in assay [5], 9.92 µM (active).
Regarding `O=P(OCCCl)(OCCCl)OCCCl`, the outcome in [1] was inactive.
`OCCOCCO`: the outcome in [4], in assay [5], in [6] and in assay [7] was inactive.
As for `CCCCCCCCn1sccc1=O`, the AC50 in [1] is 7.87 µM (active).
Regarding `c1ccc(N=Nc2ccccc2)cc1`, the outcome in assay [1] was inactive.
For the compound `CCNS(=O)(=O)C(F)(F)C(F)(F)C(F)(F)C(F)(F)C(F)(F)C(F)(F)C(F)(F)C(F)(F)F`, the outcome in assay [8], in assay [9], in assay [10], in [11] and in [17] was inactive. In addition, the AC50 in assay [10] is 19.1 µM (active); in assay [12] it was 30 µM (active) and 40.3 µM (active); in assay [13], 50.6 µM (active) and 44.6 µM (active); in assay [14], 44.1 µM (active) and 45 µM (active); in assay [15], 21.4 µM (active) and 37.4 µM (active); in assay [16], 21.5 µM (active) and 30 µM (active). The concentration at half-maximal activity (AC50) in assay [18] was 46.5 µM (active) and 50.8 µM (active).
In the case of `CCCCOC(=O)c1ccccc1C(=O)OCc1ccccc1`, the outcome in [19], in assay [3], in assay [4] and in [5] was inactive. Further, the AC50 in assay [7] was 50.5 µM (active).
With `CN(C)[C@@H]1C(=O)C(C(N)=O)=C(O)[C@@]2(O)C(=O)C3=C(O)c4c(O)cccc4[C@@](C)(O)[C@H]3C[C@@H]12`, the result in [3], in assay [4], in [5] and in [6] was inactive.
In the case of `CC(C)COC(=O)c1ccccc1C(=O)OCC(C)C`, the result in [19], in [3], in assay [4], in assay [5] and in [6] was inactive. Also, in [7], the AC50 is 80.3 µM (active).
With `COC(=O)Nc1nc2ccccc2[nH]1`, the result in assay [19], in [3] and in assay [7] was inactive. For the same compound, the AC50 in [4] was 3.98 µM (active); in assay [5], 6.5 µM (active); in [6], 9.91 µM (active).
Regarding `Clc1ccc(C(c2ccc(Cl)cc2)C(Cl)(Cl)Cl)cc1`, the AC50 in [1] was 50 µM (active). Moreover, the result in [2] was inactive.
In the case of `[O-][Cl+]O`, the call in [3], in assay [4], in [5], in assay [6] and in assay [7] was inactive.
Turning to `CCC[CH2][Sn]([Cl])([CH2]CCC)[CH2]CCC`, the AC50 in assay [20] was 0.159 µM (active); in assay [19], 0.344 µM (active); in assay [3], 0.079 µM (active); in assay [4] it was 0.0886 µM (active); in assay [5], 4.18 µM (active); in assay [6], 0.335 µM (active). Moreover, the AC50 in [7] is 0.0308 µM (active).
On to `CNC(=O)Oc1cccc2c1OC(C)(C)C2`, for which the outcome in assay [19], in assay [3], in assay [4], in [5], in assay [6] and in assay [7] was inactive.
With `Nc1cc(Cl)cc(C(=O)O)c1Cl`, the call in assay [4], in assay [5], in assay [6] and in assay [7] was inactive.
For `ClC1=C(Cl)[C@]2(Cl)[C@H]3[C@H]([C@@H]4C=C[C@H]3C4)[C@@]1(Cl)C2(Cl)Cl`, the AC50 in assay [1] was 83 µM (active). Also, in [2], the outcome was inactive.
In the case of `COP(=S)(OC)SCN1C(=O)c2ccccc2C1=O`, the call in [19], in assay [3], in assay [4], in [5], in assay [6] and in assay [7] was inactive.

The values are drawn from PubChem BioAssay (EPA / NIEHS).
